HCV inhibitor: blocks hepatitis C virus | Potency, µM (series often up to 41.8 µM), for inactives: at the highest dose activity change, negative = inhibition, usual class: inhibitors | 340,000 compounds, 3.4% hits | Huh7.5.1 HCVcc-Cre infection, luciferase reporter, 44 h | AID 651820; further: potency means the concentration at half of the fitted maximal effect
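Infectious HCV cell culture screen: compound-treated cells (1,000/well, pre-plated 4 h) are infected with HCVcc-Cre at roughly 0.5 moi and grown 44 h. Infection is quantified by luciferase signal after 15 min substrate incubation at room temperature.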
Marburg entry inh: Marburg virus entry inhibition; 300,000 compounds, 1.8% hits; Marburg virus pseudotyped entry inhibition, cell reporter; Potency, µM (top dose mostly 37.8 µM), inactives show at the top dose activity change, negative = inhibition, usual class: inhibitors; calls by dose curve; tested in HEK293 cells; further: potency means the concentration at half of the fitted maximal effect
FMDV antiviral: foot and mouth disease virus antiviral activity | FMDV antiviral cell-based qHTS | Potency, µM (highest dose often 57.9 µM), for inactives: at the top dose activity change, negative = inhibition, usual class: inhibitors | 410,000 compounds, 1.2% hits | AID 1159524; calls by dose curve; tested in HEK293T cells; further: read-out not given here; potency means the concentration at half of the fitted maximal effect; nearly all actives have a fitted effect of over 45% in size
Lassa entry inh: Lassa virus entry inhibition | Lassa virus pseudotype entry inhibition, cell reporter | Potency, µM (series often up to 37.9 µM), for the others: top-dose activity change, negative = inhibition, most hits filed as inhibitors | 300,000 compounds, 1.2% hits; calls by dose curve; tested in HEK293 cells; further: potency means the concentration at half of the fitted maximal effect; nearly all actives have a fitted effect of over 50% in size
Giardia FBPA inh: blocks Giardia fructose-bisphosphate aldolase activity; A8B2U2; purified Giardia FBPA; Potency, µM (titrated, usually from 59.6 µM), for inactives: top-dose activity, negative = inhibition, most hits filed as inhibitors; 290,000 compounds, 0.71% hits; AID 2451; further: potency means the concentration at half of the fitted maximal effect; nearly all actives have a fitted effect of over 55% in size
Target sequence (A8B2U2 whole entry, looked up): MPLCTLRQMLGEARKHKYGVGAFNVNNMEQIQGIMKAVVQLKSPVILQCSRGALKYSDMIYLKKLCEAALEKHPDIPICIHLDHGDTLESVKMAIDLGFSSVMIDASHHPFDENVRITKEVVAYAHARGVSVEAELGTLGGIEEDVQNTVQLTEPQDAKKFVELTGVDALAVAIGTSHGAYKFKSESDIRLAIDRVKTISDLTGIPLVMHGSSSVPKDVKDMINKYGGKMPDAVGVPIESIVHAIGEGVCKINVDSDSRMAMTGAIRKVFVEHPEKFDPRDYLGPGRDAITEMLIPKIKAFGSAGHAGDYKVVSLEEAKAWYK
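40 nM FBPA preincubated 10 min at RT with compound (up to 57.5 uM final), then substrate plus GAPDH/TPI/NAD/arsenate coupling and diaphorase/resazurin added. Fluorescence read after 20 min at RT, 525/598 nm.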
HCMV antiviral: blocks human cytomegalovirus replication; HFF cells, HCMV-luciferase reporter, 72 h; active compounds read low; activity change, negative = inhibition, % at 57.5 µM; 410,000 compounds, 4.5% hits; AID 1259415; in the data active means activity change below about -60%; inconclusive means no clear call, values can overlap the other calls; inactive means above about -39%
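Human foreskin fibroblasts infected with luciferase-reporter HCMV at MOI 1 PFU/cell, compounds at two doses. Luciferase measured 72 h post infection; normalized to buffer-only basal and Salinomycin (10uM) controls.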
* marks the source's active call; other numbers are inactive results; ? = inconclusive; · = no result given; [ ] = remark or other dose. Most compounds without a hit are left out; they make up all but 8.3% or so of the library. Unless noted, the call rests on the fitted dose curve; in most records, active means well fitted curve in the direction sought with a large enough effect; inconclusive means small, poorly fitted or top-dose-only effect, or another doubt; inactive means no such curve, though single readings can be large; an effect the other way counts as inactive or inconclusive. On the % scale 0 is the no-effect control and ±100 the full control effect.

SMILES	HCV inhibitor	Marburg entry inh	FMDV antiviral	Lassa entry inh	Giardia FBPA inh	HCMV antiviral
COc1ccc2nc(NC(=O)c3ccoc3C)sc2c1	14.1µM*	?	-1.3%	-28.3%[14.3 µM]	4.7%	125.1
CC(C)(C)CC(=O)Nc1ccccc1N1CCN(c2ccc(F)cc2)CC1	0.4%	7.94µM*	?	?	-3.9%	-11.1
CC1CCCN(C(=S)Nc2ccc(S(=O)(=O)N3CCCCC3)cc2)C1 (centres undefined)	7.9%	-22.4%[46.1 µM]	-4.3%	-14.3%[46.1 µM]	0.8%	-67.0*
COC(=O)C1=C(C(=O)OC)[C@@H]2Nc3ccccc3[C@@]23C[C@@H](C(=O)OC)N(S(=O)(=O)c2ccc(OC)cc2)C3=N1	·	·	·	·	2.9%[12.9 µM]	·
CC(=O)c1ccc(NC(=S)N2CCN(CCN3C(=O)c4cccc5cccc(c45)C3=O)CC2)cc1	14.0%	28.6%	-7.3%	24.6%	6.0%	-9.0
O=c1oc2c3c4c(cc2cc1-c1nc2ccccc2[nH]1)CCCN4CCC3	·	-0.4%	·	·	·	·
CCN(CC)S(=O)(=O)c1ccc2c(c1)N(CC(=O)N1CCN(c3cc(Cl)ccc3C)CC1)C(=O)CO2	·	·	?	?	·	7.5
O=C(O)CN1C(=O)/C(=C\c2ccc(OC(=O)c3ccco3)cc2)SC1=S	4.5%	?	0.3%	12.7%	?	-8.5
Cc1nc2sc(-c3ccccc3)cc2c(=O)n1-n1cccc1	-6.4%	?	-16.0%	?	0.4%	11.4
COc1cccc(-n2c(SCC(=O)Nc3ccc4c(c3)CCC4)nc3ccccc3c2=O)c1	?	?	-14.6%	?	1.6%	-70.3*
CCN1C(=O)C(=Cc2ccc(C)s2)C(=O)N(CC)C1=S	5.0%	?	39.8µM*	?	-10.7%	32.0
CCCCC(=O)Nc1cccc(NC(=O)c2ccc3c(c2)OCO3)c1	2.82µM*	-5.0%	46.2%	-6.1%	1.0%	16.2
Oc1c(C(c2ccco2)N2CCN(C(c3ccccc3)c3ccccc3)CC2)sc2ncnn12 (centres undefined)	14.1µM*	3.5%	-28.4%	·	-19.9%	-13.2
O=c1c2ccccc2nc(/C=C/c2cccc([N+](=O)[O-])c2)n1CCO	?	?	-25.0%	?	1.5%	?
COc1ccc(N(CC(=O)N/N=C/c2ccc(-c3ccc([N+](=O)[O-])cc3)o2)S(=O)(=O)c2ccc(C)cc2)cc1	?	?	-12.9%	-14.1%	2.8%	-68.2*
COc1ccc(C)cc1NC(=O)Cn1c(=O)ccc2cc(S(=O)(=O)N3CCC(C)CC3)ccc21	·	·	-28.2%	2.0%[46.1 µM]	·	-114.1*
CCCCNC(=O)c1nc2cc(C)c(C)cc2nc1-c1ccc2c(c1)OCO2	·	·	·	·	·	30.9
CC1CCN(S(=O)(=O)c2ccc3c(c2)N(CC(=O)O)C(=O)CO3)CC1	·	·	?	17.5%[46.1 µM]	·	-23.2
Cc1ccc(NC(=O)c2ccc3c(c2)OCCO3)nc1	?	?	15.8µM*	?	·	22.7
CC1(C)[C@H](C(=O)NC2CCCCCC2)CC[C@]1(C)C(=O)O	·	20.9%	·	·	·	·
CC(C)c1ccc(NC(=O)c2ccc(F)c(S(=O)(=O)N3CCN(c4ccccc4F)CC3)c2)cc1	·	·	-18.1%	19.5%[46.1 µM]	·	-36.7
C[C@]12CCC(=O)C=C1CCC1C2C(O)C[C@]2(C)C1CC[C@]2(O)C(=O)COC(=O)CCC(=O)O (some centres undefined)	·	·	-5.2%	·	2.4%	·
O=C(NNc1ccc([N+](=O)[O-])cc1)c1ccccc1Cl	6.7%	·	3.5%	·	-5.4%	-86.3*
CCC(O)CNC(=O)c1cnn(-c2nccc(-c3cc(C)sc3C)n2)c1C1CC1 (centres undefined)	·	·	36.1%	·	·	·
CSc1ccc(CNCCCN(C)C)cc1	5.01µM*	?	-21.5%	?	-9.7%	-39.1

Bioassay records: PubChem, National Center for Advancing Translational Sciences (NCATS)
